In all, about 2,000 compounds went through this assay and about 110 (5.5%) showed an effect of 50% or more. Shown is part of a subset that was picked to be rich in strong results.
Target: Genome polyprotein (dengue virus type 2) (UniProt P29990)
[1] = Thailand/16681/1984, Concentration 25.0 uM, Number of replicates 1.0

For `CCOC(=O)c1cc(CNCc2nnc3ccccn23)[nH]n1`, the inhibition (Thailand/16681/1984, Concentration 49.5 uM, Number of replicates 2.0, Standard deviation 0.017813955579008514 %) was 6.64%, the inhibition (Thailand/16681/1984, Concentration 99.01 uM, Number of replicates 2.0, Standard deviation 0.5926797733534107 %) was 7.63% and the inhibition (Thailand/16681/1984, Concentration 198.0 uM, Number of replicates 2.0, Standard deviation 1.0587355780894199 %) was 6.43%.

`Cc1cc(CO)c2cccc(CC(=O)N[C@H](Cc3c[nH]cn3)C(=O)O)c2n1` showed an inhibition (Thailand/16681/1984, Concentration 49.95 uM, Number of replicates 2.0, Standard deviation 0.5871204354474296 %) of 9.25% and an inhibition (Thailand/16681/1984, Concentration 99.9 uM, Number of replicates 2.0, Standard deviation 0.6044303147182479 %) of 24.8%.

`O=Cc1ccc(N2CCC(C(=O)N3CCN(Cc4ccc(Cl)nc4)CC3)CC2)cc1` gave an inhibition [1] of 10.1%.

In the case of `C[C@H](NC(=O)C1CCN(c2ccc(C=O)cc2)CC1)c1cccc(C(F)(F)F)c1`, the inhibition [1] is reported as 11%.

`O=Cc1ccc(N2CCC(C(=O)N[C@H]3C[C@@H]3c3ccc(F)c(F)c3)CC2)cc1` was tested, and the inhibition [1] was 12.2%.

With `O=Cc1ccc(N2CCC(C(=O)NCc3ccccc3OC(F)(F)F)CC2)cc1` the inhibition [1] was 12.7%.

With `O=Cc1ccc(N2CCC(C(=O)Nc3ccc(Oc4ccc(Cl)cc4)cc3)CC2)cc1` the inhibition [1] was 3.01%.

`O=C(c1cc2ccccc2[nH]1)N1CCC[C@H](c2c[nH]c3ncccc23)C1` was tested, and the inhibition (Thailand/16681/1984, Concentration 49.5 uM, Number of replicates 2.0, Standard deviation 0.6846779142829902 %) was 3.74%, the inhibition (Thailand/16681/1984, Concentration 99.01 uM, Number of replicates 2.0, Standard deviation 0.6286192340156203 %) was 6.35% and the inhibition (Thailand/16681/1984, Concentration 198.0 uM, Number of replicates 2.0, Standard deviation 0.39513209958624096 %) was 4.86%.

`O=Cc1ccc(N2CCC(C(=O)N3CCO[C@@H](c4ccccc4)C3)CC2)cc1` gave an inhibition [1] of 8.68%.

With `Cc1cc(CO)c2cccc(Cc3cccc(C(=O)NCCN4CCOCC4)c3)c2n1` the inhibition (Thailand/16681/1984, Concentration 49.95 uM, Number of replicates 2.0, Standard deviation 1.1800261159088588 %) was -8.12% and the inhibition (Thailand/16681/1984, Concentration 99.9 uM, Number of replicates 2.0, Standard deviation 0.7869239771342965 %) was -3.46%.

In the case of `O=C(NCC1(c2ccncc2F)CCC1)[C@@]1(c2ccc(F)cc2)CCCNC1`, the inhibition (Thailand/16681/1984, Concentration 49.5 uM, Number of replicates 2.0, Standard deviation 0.9074685157350926 %) is reported as -2.89%, the inhibition (Thailand/16681/1984, Concentration 99.01 uM, Number of replicates 2.0, Standard deviation 1.7740222143666056 %) is reported as -1.32% and the inhibition (Thailand/16681/1984, Concentration 198.0 uM, Number of replicates 2.0, Standard deviation 1.670161679604597 %) is reported as -0.296%.

`Cc1cc(CO)c2cccc(Cc3cccc(C(=O)N[C@@H](CCCN)C(=O)O)c3)c2n1` showed an inhibition (Thailand/16681/1984, Concentration 49.95 uM, Number of replicates 2.0, Standard deviation 0.7049975000059713 %) of -1.78% and an inhibition (Thailand/16681/1984, Concentration 99.9 uM, Number of replicates 2.0, Standard deviation 0.2824297407941699 %) of 11.7%.

`Cc1cc(CO)c2cccc(CC(=O)N[C@@H](C)C(N)=O)c2n1` gave an inhibition (Thailand/16681/1984, Concentration 49.95 uM, Number of replicates 2.0, Standard deviation 0.6764350022386235 %) of -6.74% and an inhibition (Thailand/16681/1984, Concentration 99.9 uM, Number of replicates 2.0, Standard deviation 0.17585957987303982 %) of -4.59%.

Work on `Cc1cc(CO)c2cccc(CC(=O)N[C@@H](CCC(N)=O)C(=O)O)c2n1` yielded an inhibition (Thailand/16681/1984, Concentration 49.95 uM, Number of replicates 2.0, Standard deviation 0.1031646955614498 %) of 95.6% and an inhibition (Thailand/16681/1984, Concentration 99.9 uM, Number of replicates 2.0, Standard deviation 0.012461980167701147 %) of 98.7%.

With `Cc1cc(CO)c2cccc(Cc3cccc(C(=O)N[C@@H](CCN)C(=O)O)c3)c2n1` the inhibition (Thailand/16681/1984, Concentration 49.95 uM, Number of replicates 2.0, Standard deviation 0.6194784255105775 %) was -9.07% and the inhibition (Thailand/16681/1984, Concentration 99.9 uM, Number of replicates 2.0, Standard deviation 14.524673907807347 %) was 0.432%.

With `Cc1cc(CO)c2cccc(Cc3cccc(C(=O)N[C@@H](CCC(N)=O)C(=O)O)c3)c2n1` the inhibition (Thailand/16681/1984, Concentration 49.95 uM, Number of replicates 2.0, Standard deviation 0.9076569964416333 %) was 26.5% and the inhibition (Thailand/16681/1984, Concentration 99.9 uM, Number of replicates 2.0, Standard deviation 0.5346782919570826 %) was 79%.

`Cc1cc(CO)c2cccc(Cc3ccccc3C(=O)N[C@@H](CCC(N)=O)C(=O)O)c2n1` was tested, and the inhibition (Thailand/16681/1984, Concentration 49.95 uM, Number of replicates 2.0, Standard deviation 0.9816783263695582 %) was 12.6% and the inhibition (Thailand/16681/1984, Concentration 99.9 uM, Number of replicates 2.0, Standard deviation 0.9155644195718532 %) was 39.4%.

Compound `OB1CCc2c(cccc2N2CC[C@@H](O)C2)O1` has an inhibition (Thailand/16681/1984, Concentration 49.5 uM, Number of replicates 2.0, Standard deviation 2.1653827241885084 %) of -1.07%, an inhibition (Thailand/16681/1984, Concentration 99.01 uM, Number of replicates 2.0, Standard deviation 1.9510885480745654 %) of -0.363% and an inhibition (Thailand/16681/1984, Concentration 198.0 uM, Number of replicates 2.0, Standard deviation 2.0113725552722737 %) of 1.02%.

`Cc1nnccc1Cn1cc(C2CCNCC2)c(C)n1` gave an inhibition (Thailand/16681/1984, Concentration 49.5 uM, Number of replicates 2.0, Standard deviation 1.059758229221688 %) of -5.29%, an inhibition (Thailand/16681/1984, Concentration 99.01 uM, Number of replicates 2.0, Standard deviation 7.779121042682183 %) of 2.01% and an inhibition (Thailand/16681/1984, Concentration 198.0 uM, Number of replicates 2.0, Standard deviation 1.1444678313445817 %) of -3.21%.

Compound `Cc1cc(CO)c2cccc(C[C@H](NC(=O)[C@@H](N)c3ccsc3)C(=O)O)c2n1` has an inhibition (Thailand/16681/1984, Concentration 49.95 uM, Number of replicates 2.0, Standard deviation 1.7977802295531586 %) of 8.31% and an inhibition (Thailand/16681/1984, Concentration 99.9 uM, Number of replicates 2.0, Standard deviation 1.1856845832025373 %) of 20.1%.

`Cc1cc(CO)c2cccc(Cc3ccccc3NC(=O)c3ccno3)c2n1` gave an inhibition (Thailand/16681/1984, Concentration 49.95 uM, Number of replicates 2.0, Standard deviation 3.752588616330447 %) of 3.29% and an inhibition (Thailand/16681/1984, Concentration 99.9 uM, Number of replicates 2.0, Standard deviation 1.45880155634974 %) of 6.29%.

For `Cc1cccc(C)c1OC[C@H](C)NC(=O)C1CCN(c2ccc(C=O)cc2)CC1`, the inhibition [1] was 6.86%.

`CNC(=O)c1cc(Cl)ccc1N(C)S(=O)(=O)c1ccc(Oc2ccccc2Cl)cc1` showed an inhibition (Thailand/16681/1984, Concentration 49.5 uM, Number of replicates 2.0, Standard deviation 1.1912141654334696 %) of -2.39%, an inhibition (Thailand/16681/1984, Concentration 99.01 uM, Number of replicates 2.0, Standard deviation 1.3706697565683075 %) of -0.121% and an inhibition (Thailand/16681/1984, Concentration 198.0 uM, Number of replicates 2.0, Standard deviation 0.031456216092408736 %) of 3.32%.

`CN(c1ccc(Cl)cc1C(N)=O)S(=O)(=O)c1ccc(Oc2ccccc2Cl)cc1` gave an inhibition (Thailand/16681/1984, Concentration 49.5 uM, Number of replicates 2.0, Standard deviation 0.11551161483271621 %) of 1.15%, an inhibition (Thailand/16681/1984, Concentration 99.01 uM, Number of replicates 2.0, Standard deviation 0.4161514072882 %) of 3.78% and an inhibition (Thailand/16681/1984, Concentration 198.0 uM, Number of replicates 2.0, Standard deviation 1.5666270190069185 %) of 5.59%.

For `CN(CCS(N)(=O)=O)C(=O)c1cc(Cl)ccc1NS(=O)(=O)c1ccc(Oc2ccccc2Cl)cc1`, the inhibition (Thailand/16681/1984, Concentration 49.5 uM, Number of replicates 2.0, Standard deviation 3.051075775612508 %) was 8.12%, the inhibition (Thailand/16681/1984, Concentration 99.01 uM, Number of replicates 2.0, Standard deviation 2.2523140974306535 %) was 55.8% and the inhibition (Thailand/16681/1984, Concentration 198.0 uM, Number of replicates 2.0, Standard deviation 0.05978513602530914 %) was 97.7%.

`CCCN(C)C(=O)c1cc(Cl)ccc1NS(=O)(=O)c1ccc(Oc2ccccc2Cl)cc1` showed an inhibition (Thailand/16681/1984, Concentration 49.5 uM, Number of replicates 2.0, Standard deviation 0.9470295707961462 %) of 75.9%, an inhibition (Thailand/16681/1984, Concentration 99.01 uM, Number of replicates 2.0, Standard deviation 0.4835625940830703 %) of 88.8% and an inhibition (Thailand/16681/1984, Concentration 198.0 uM, Number of replicates 2.0, Standard deviation 0.2692812727579233 %) of 93.4%.

`COCCCN(Cc1ccccc1)C(=O)C1CCN(c2ccc(C=O)cc2)CC1` showed an inhibition [1] of 16.7%.

Work on `O=Cc1ccc(N2CCC(C(=O)Nc3cccc(OC(F)(F)F)c3)CC2)cc1` yielded an inhibition [1] of 12.8%.

Compound `O=Cc1ccc(N2CCC(C(=O)N3CCN(c4ncc(C(F)(F)F)cc4Cl)CC3)CC2)cc1` has an inhibition [1] of -1.15%.

`CSCC(=O)Nc1ccc(Cl)c2cccnc12` was tested, and the inhibition (Thailand/16681/1984, Concentration 49.95 uM, Number of replicates 2.0, Standard deviation 4.284996583998793 %) was -8.76% and the inhibition (Thailand/16681/1984, Concentration 99.9 uM, Number of replicates 2.0, Standard deviation 5.022059659232943 %) was -8.17%.

`Cc1c(C(=O)NCc2ccc(Cl)cc2OCCO)ccc(O)c1NC(=O)c1ccncc1F` was tested, and the inhibition (Thailand/16681/1984, Concentration 49.5 uM, Number of replicates 2.0, Standard deviation 1.9465984757153059 %) was -3.14%, the inhibition (Thailand/16681/1984, Concentration 99.01 uM, Number of replicates 2.0, Standard deviation 1.7394020396248402 %) was -2.65% and the inhibition (Thailand/16681/1984, Concentration 198.0 uM, Number of replicates 2.0, Standard deviation 1.2400320592735166 %) was 0.351%.
